In PubChem BioAssay (EPA / NIEHS) one finds outcome and AC50 data, which are given here for ten molecules.

Where “and” joins values, the source holds several entries; their conditions need not be identical. Identical values can stand only once. Results filed as inconclusive are left out. More than one record can exist for a structure, and the calls need not agree. Calls of active or inactive are those of the source. How the source made its calls: active means hit-call score of the fitted dose curve at least 0.9, where 1 is the maximum; inconclusive means response in the unintended direction; inactive means score below 0.9.

The target of test [1] is human Thromboxane A2 Receptor (TXA2), TBXA2R (gene 6915) (UniProt P21731). Put plainly: NVS_GPCR_hTXA2: NovaScreen (NVS) G Protein-Coupled Receptor Assay for human Thromboxane A2 Receptor (TXA2) (AID 2283282).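 Further: actives reduce bound radioligand signal relative to DMSO baseline.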 Put shortly: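 Filter scintillation counting of bound radioligand, human platelet protein, 1 h exposure. Single-concentration duplicates (25 uM) first, concentration-response follow-up for actives. Binding loss scored against DMSO baseline.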
Chain of human Thromboxane A2 Receptor (TXA2), TBXA2R (gene 6915) (P21731 whole entry, looked up): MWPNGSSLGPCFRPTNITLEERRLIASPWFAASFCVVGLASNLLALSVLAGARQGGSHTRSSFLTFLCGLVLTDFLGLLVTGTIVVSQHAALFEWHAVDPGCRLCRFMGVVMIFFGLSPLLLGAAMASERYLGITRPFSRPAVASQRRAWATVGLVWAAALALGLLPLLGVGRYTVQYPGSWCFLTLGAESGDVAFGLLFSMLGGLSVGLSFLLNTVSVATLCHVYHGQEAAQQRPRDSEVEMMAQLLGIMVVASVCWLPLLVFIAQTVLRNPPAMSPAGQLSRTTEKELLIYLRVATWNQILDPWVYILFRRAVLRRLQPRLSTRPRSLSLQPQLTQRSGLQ

The target in test [2] is human Opioid Receptor Mu (Opiate Mu), OPRM1 (gene 4988) (UniProt P35372). Nature of the test: NVS_GPCR_hOpiate_mu: NovaScreen (NVS) G Protein-Coupled Receptor Assay for human Opioid Receptor Mu (Opiate Mu) (AID 2283290).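 Further: hits lower bound tracer signal versus DMSO meaning displacement of the ligand.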 Put shortly: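 Primary screen in duplicate at 25 uM, with actives followed in concentration series. CHO-derived receptor membranes, cell-free; bound radioligand read by scintillation counting after filtration at 2.5 h, decrease scored against DMSO.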
Chain of human Opioid Receptor Mu (Opiate Mu), OPRM1 (gene 4988) (P35372 whole entry, looked up): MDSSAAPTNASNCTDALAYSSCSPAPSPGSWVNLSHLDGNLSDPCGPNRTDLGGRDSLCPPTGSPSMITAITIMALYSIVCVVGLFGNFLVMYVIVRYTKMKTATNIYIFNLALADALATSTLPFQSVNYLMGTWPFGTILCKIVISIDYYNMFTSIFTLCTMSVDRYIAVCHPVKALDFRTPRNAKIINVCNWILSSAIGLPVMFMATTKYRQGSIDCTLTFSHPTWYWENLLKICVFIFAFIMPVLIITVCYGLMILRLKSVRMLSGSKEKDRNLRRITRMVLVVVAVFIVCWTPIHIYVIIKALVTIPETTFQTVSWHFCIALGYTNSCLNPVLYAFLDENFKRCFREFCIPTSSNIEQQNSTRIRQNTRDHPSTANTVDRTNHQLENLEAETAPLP

Test [3] addresses guinea pig Serotonin, 5-Hydroxytryptamine Receptor 4 (5HT4), HTR4 (gene 100135548) (UniProt O70528). Put plainly: NVS_GPCR_g5HT4: NovaScreen (NVS) G Protein-Coupled Receptor Assay for guinea pig Serotonin, 5-Hydroxytryptamine Receptor 4 (5HT4) (AID 2283294). Put shortly:
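Guinea pig striatal membranes; radioligand competitive displacement, filtration and scintillation counting after 1 h. Primary screen in duplicate at 25 uM; actives then tested in concentration series; loss of binding signal fitted relative to DMSO.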

Test [4] concerns the target human Opioid Receptor Delta 1 (Opiate D1), OPRD1 (gene 4985) (UniProt P41143). Nature of the test: NVS_GPCR_hOpiate_D1: NovaScreen (NVS) G Protein-Coupled Receptor Assay for human Opioid Receptor Delta 1 (Opiate D1) (AID 2283280). In short, it runs like this: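 Radioligand displacement on membranes from CHO cells expressing the receptor, read by filter scintillation counting 1 h after dosing. Duplicate single-point screen at 25 uM, then concentration series for actives; loss of signal versus DMSO.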

Test [5] has as its target human Orphanin, Opioid Related Nociceptin Receptor 1 (ORL1), OPRL1 (gene 4987) (UniProt P41146). Nature of the test: NVS_GPCR_hORL1: NovaScreen (NVS) G Protein-Coupled Receptor Assay for human Orphanin, Opioid Related Nociceptin Receptor 1 (ORL1) (AID 2283283). In short, it runs like this: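 Filter-based radioligand displacement with receptor extracted from HEK293 cells, read 1 hour after dosing by scintillation counting. Duplicate single-point screen at 25 uM; qualifying chemicals then run in concentration-response to 50 uM, analysed relative to DMSO.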

Test [6] deals with rabbit Platelet Activating Factor Receptor (PAF), gene 100354046. Put plainly: NVS_GPCR_rabPAF: NovaScreen (NVS) G Protein-Coupled Receptor Assay for rabbit Platelet Activating Factor Receptor (PAF) (AID 2283287). Put shortly:
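Rabbit platelet membrane preparation; radioligand displacement read by filter-based scintillation counting 1 h after dosing, loss of signal versus DMSO. Primary screen in duplicate at 25 uM, actives followed up in concentration series.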

Test [7] has as its target guinea pig Bradykinin Receptor B2 (BK2), BDKRB2 (gene 100135486) (UniProt O70526). Put plainly: NVS_GPCR_gBK2: NovaScreen (NVS) G Protein-Coupled Receptor Assay for guinea pig Bradykinin Receptor B2 (BK2) (AID 2283292). The method, then: (§1) NVS_GPCR_gBK2 is a biochemical, single-readout assay that uses extracted gene-proteins from Guinea pig ileum membranes in a tissue-based cell-free assay. Measurements were taken 1 hour after chemical dosing in a 48-well plate.NVS_GPCR_gBK2 is one of one assay component(s) measured or calculated from the NVS_GPCR_gBK2 assay. It is designed to make measurements of radioligand binding, a form of binding reporter, as detected with scintillation counting signals by Filter-based radiodetection technology.Data from the assay component NVS_GPCR_gBK2 was analyzed into 1 assay endpoint. This assay endpoint, NVS_GPCR_gBK2, was analyzed in the positive analysis fitting direction relative to DMSO as the negative control and baseline of activity. Using a type of binding reporter, loss-of-signal activity can be used to understand changes in the binding as they relate to the gene Bdkrb2. Furthermore, this assay endpoint can be referred to as a primary readout, because the performed assay has only produced 1 assay endpoint. To generalize the intended target to other relatable targets, this assay endpoint is annotated to the gpcr intended target family, where the subfamily is rhodopsin-like receptor. […]

For test [8], the target named is rat Serotonin, 5-Hydroxytryptamine Receptor 1 (5HT1), Non-Selective Binding, Htr1a (gene 24473) (UniProt P19327). Nature of the test: NVS_GPCR_r5HT1_NonSelective: NovaScreen (NVS) G Protein-Coupled Receptor Assay for rat Serotonin, 5-Hydroxytryptamine Receptor 1 (5HT1), Non-Selective Binding (AID 2283286). Put shortly: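 Rat cortical membranes, radioligand displacement, 1 h incubation, read by filter scintillation. Primary screen in duplicate at 25 uM. Hits (e.g. ≥30% inhibition) went to concentration-response up to 50 uM, fitted as loss of binding versus DMSO.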
Chain of rat Serotonin, 5-Hydroxytryptamine Receptor 1 (5HT1), Non-Selective Binding, Htr1a (gene 24473) (P19327 whole entry, looked up): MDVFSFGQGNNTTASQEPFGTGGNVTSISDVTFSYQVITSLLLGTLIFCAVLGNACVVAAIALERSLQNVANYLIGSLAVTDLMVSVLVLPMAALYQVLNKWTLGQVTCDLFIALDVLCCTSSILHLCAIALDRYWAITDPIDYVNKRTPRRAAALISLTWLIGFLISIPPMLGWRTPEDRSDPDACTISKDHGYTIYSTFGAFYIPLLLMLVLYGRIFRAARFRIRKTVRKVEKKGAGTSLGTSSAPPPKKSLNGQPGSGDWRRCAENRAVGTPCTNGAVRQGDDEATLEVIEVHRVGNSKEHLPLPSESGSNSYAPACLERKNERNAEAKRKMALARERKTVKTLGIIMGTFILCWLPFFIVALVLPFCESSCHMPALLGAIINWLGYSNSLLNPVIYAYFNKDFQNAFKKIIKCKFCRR

Test [9] addresses rat Adrenergic, Alpha 1, Non-selective Receptor (Adra1), Adra1a (gene 29412) (UniProt P43140). Nature of the test: NVS_GPCR_rAdra1_NonSelective: NovaScreen (NVS) G Protein-Coupled Receptor Assay for rat Adrenergic, Alpha 1, Non-selective Receptor (Adra1) (AID 2283289). As for the experimental part:
as §1, with “NVS_GPCR_rAdra1_NonSelective” for “NVS_GPCR_gBK2”, “Rat forebrain” for “Guinea pig ileum”, “plate.NVS_GPCR_rAdra1_NonSelective” for “plate.NVS_GPCR_gBK2”, “NVS_GPCR_rAdra1_NonSelective,” for “NVS_GPCR_gBK2,”, “Adra1a.” for “Bdkrb2.”

Test [10] deals with rat Serotonin, 5-Hydroxytryptamine Receptor (5HT), Non-Selective Binding, Htr1a (gene 24473) (UniProt P19327). Nature of the test: NVS_GPCR_r5HT_NonSelective: NovaScreen (NVS) G Protein-Coupled Receptor Assay for rat Serotonin, 5-Hydroxytryptamine Receptor (5HT), Non-Selective Binding (AID 2283295). In short, it runs like this:
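Radioligand displacement on rat cortical membranes, 1 h incubation, filter-based scintillation counting. Primary duplicates at 25 uM, actives retested in concentration series; loss of signal fitted against DMSO as baseline.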

Chain of human Orphanin, Opioid Related Nociceptin Receptor 1 (ORL1), OPRL1 (gene 4987) (P41146 whole entry, looked up): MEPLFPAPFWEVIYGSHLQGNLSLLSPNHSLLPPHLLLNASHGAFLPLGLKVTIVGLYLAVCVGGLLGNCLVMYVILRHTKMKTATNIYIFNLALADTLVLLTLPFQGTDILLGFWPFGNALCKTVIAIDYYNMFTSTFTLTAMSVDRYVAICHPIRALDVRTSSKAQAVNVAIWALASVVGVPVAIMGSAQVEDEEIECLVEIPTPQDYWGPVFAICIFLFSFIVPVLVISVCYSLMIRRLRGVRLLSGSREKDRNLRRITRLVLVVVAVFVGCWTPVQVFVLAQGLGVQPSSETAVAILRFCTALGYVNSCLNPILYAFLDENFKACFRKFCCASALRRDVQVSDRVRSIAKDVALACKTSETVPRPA
Chain of human Opioid Receptor Delta 1 (Opiate D1), OPRD1 (gene 4985) (P41143 whole entry, looked up): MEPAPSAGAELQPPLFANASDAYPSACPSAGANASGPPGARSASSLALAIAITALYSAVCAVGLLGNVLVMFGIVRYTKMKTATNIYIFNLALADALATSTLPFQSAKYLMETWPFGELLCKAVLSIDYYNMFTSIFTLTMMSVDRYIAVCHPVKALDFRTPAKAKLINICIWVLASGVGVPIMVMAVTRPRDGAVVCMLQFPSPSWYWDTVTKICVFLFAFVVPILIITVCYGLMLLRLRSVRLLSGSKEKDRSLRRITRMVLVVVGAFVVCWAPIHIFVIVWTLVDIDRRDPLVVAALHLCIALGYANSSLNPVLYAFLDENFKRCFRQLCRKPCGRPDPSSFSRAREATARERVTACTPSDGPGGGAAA
Chain of guinea pig Bradykinin Receptor B2 (BK2), BDKRB2 (gene 100135486) (O70526 whole entry, looked up): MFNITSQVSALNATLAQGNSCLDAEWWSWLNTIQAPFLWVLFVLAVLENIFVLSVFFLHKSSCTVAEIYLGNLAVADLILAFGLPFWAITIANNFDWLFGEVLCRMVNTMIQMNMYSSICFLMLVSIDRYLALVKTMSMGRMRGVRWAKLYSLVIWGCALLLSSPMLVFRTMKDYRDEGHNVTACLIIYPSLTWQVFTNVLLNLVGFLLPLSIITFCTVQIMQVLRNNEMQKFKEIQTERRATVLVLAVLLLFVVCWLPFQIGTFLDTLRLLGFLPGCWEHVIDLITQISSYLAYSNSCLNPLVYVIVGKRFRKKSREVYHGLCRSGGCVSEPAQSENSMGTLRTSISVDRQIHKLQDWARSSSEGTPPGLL
Chain of guinea pig Serotonin, 5-Hydroxytryptamine Receptor 4 (5HT4), HTR4 (gene 100135548) (O70528 whole entry, looked up): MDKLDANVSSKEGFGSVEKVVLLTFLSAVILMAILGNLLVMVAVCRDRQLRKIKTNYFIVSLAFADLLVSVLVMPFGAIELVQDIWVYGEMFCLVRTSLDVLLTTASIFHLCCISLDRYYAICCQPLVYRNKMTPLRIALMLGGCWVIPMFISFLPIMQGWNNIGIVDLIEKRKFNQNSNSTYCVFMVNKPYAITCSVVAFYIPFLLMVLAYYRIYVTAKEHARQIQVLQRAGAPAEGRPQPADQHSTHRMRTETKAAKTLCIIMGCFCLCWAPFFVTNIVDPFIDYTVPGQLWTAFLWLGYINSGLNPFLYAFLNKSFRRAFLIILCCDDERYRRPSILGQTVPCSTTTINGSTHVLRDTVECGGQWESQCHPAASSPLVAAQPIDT
Chain of rat Serotonin, 5-Hydroxytryptamine Receptor (5HT), Non-Selective Binding, Htr1a (gene 24473) (P19327 whole entry, looked up): as the sequence (P19327 whole entry, looked up) above
Chain of rat Adrenergic, Alpha 1, Non-selective Receptor (Adra1), Adra1a (gene 29412) (P43140 whole entry, looked up): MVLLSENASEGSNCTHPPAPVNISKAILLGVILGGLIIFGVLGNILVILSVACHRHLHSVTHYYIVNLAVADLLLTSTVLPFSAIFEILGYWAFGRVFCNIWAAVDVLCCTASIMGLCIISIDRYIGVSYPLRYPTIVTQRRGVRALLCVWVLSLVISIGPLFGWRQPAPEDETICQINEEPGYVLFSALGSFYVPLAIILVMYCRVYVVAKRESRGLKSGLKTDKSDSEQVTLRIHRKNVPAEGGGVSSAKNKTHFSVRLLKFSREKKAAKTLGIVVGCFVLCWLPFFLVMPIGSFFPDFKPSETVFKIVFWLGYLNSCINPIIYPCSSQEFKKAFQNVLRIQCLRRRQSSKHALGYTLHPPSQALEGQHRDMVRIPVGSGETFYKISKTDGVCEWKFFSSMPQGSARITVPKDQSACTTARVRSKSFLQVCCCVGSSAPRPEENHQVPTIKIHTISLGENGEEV

`CC(C)(C)c1cc(CCC(=O)OCCSCCOC(=O)CCc2cc(C(C)(C)C)c(O)c(C(C)(C)C)c2)cc(C(C)(C)C)c1O`: the call in [1] was inactive.

With `O=S1(=O)CC(Cl)(Cl)C(Cl)(Cl)C1`, in [1], the call was inactive.

Consider `c1ccc2c(c1)-c1ccc3ccc4cccc5cc-2c1c3c45`, for which, in [2], the AC50 is 3.45 µM (active).

Regarding `CC/C=C\C#N`, the outcome in test [1] was inactive.

Turning to `C#C[C@]1(O)CC[C@H]2[C@@H]3CCc4cc(O)ccc4[C@H]3CC[C@@]21C`, in test [2], the AC50 is 25 µM (active) and 6.05 µM (active); the call was inactive. In addition, in [3], the half-maximal activity concentration (AC50) was 2.64 µM (active).

Consider `Cc1cccc(O)c1`, for which the outcome in test [1] was inactive.

`COc1ccccc1NC(=O)CC(C)=O`: the result in [1] was inactive.

Turning to `CC/C(=C(\c1ccccc1)c1ccc(OCCN(C)C)cc1)c1ccccc1`, the result in [4], in [6], in test [2] and in test [7] was inactive. Besides, the AC50 in [5] was 9.83 µM (active).

On to `O=C(c1ccc(OCCN2CCCCC2)cc1)c1c(-c2ccc(O)cc2)sc2cc(O)ccc12`, for which the AC50 in [4] is 5.28 µM (active); in [5] it was 0.982 µM (active); in [8], 18.5 µM (active); in [6], 12.1 µM (active); in test [9], 1.49 µM (active); in test [2], 0.711 µM (active). For the same molecule, the AC50 is 4.36 µM (active) in test [3] and 5.24 µM (active) in test [10]. Further, in [7], the call was inactive.

`Cc1cc(O)c(C)c(C)c1O`: in test [1], the outcome was inactive.

For orientation: AC50 means the concentration giving half of the maximal activity seen.
